Measurements reported in the supplement of paper PMC7411054.
Structures can show the parent of a compound that is named as a salt.

Assays:
Test in all cases: phenotypically active (imaging signature differs from DMSO and reproducible) at any of 0.3-9 uM (binary (1 = active, 0 = inactive)); higher = active
Conditions in all cases: treatment time: 24 h
A549-ACTB-RAB5A = tested on: A549-ACTB-RAB5A
Procedure, shortened: (§1)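 Live-cell features were measured per well and normalised to solvent control wells after fifteen gene-edited A549, HepG2 and WPMY1 reporter lines had been treated for 24 h at 0.3, 1, 3 or 9 µM in four wells each. A condition was deviating when ≥3 of 4 wells sat beyond the 95th percentile of control Euclidean distances. It was reproducible when the median replicate Pearson correlation exceeded the 95th percentile of non-replicates. Phenotypic activity demanded both.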

A549-CANX-COX4 = tested on: A549-CANX-COX4
Procedure, shortened: as §1

A549-GM130-SQSTM1 = tested on: A549-GM130-SQSTM1
Procedure, shortened: as §1

A549-TP53BP1-CLTA = tested on: A549-TP53BP1-CLTA
Procedure, shortened: as §1

A549-TUBA1B-RELA = tested on: A549-TUBA1B-RELA
Procedure, shortened: as §1

HepG2-ACTB-RAB5A = tested on: HepG2-ACTB-RAB5A
Procedure, shortened: as §1

HepG2-CANX-COX4 = tested on: HepG2-CANX-COX4
Procedure, shortened: as §1

HepG2-GM130-SQSTM1 = tested on: HepG2-GM130-SQSTM1
Procedure, shortened: as §1

HepG2-TP53BP1-CLTA = tested on: HepG2-TP53BP1-CLTA
Procedure, shortened: as §1

HepG2-TUBA1B-RELA = tested on: HepG2-TUBA1B-RELA
Procedure, shortened: as §1

WPMY1-ACTB-RAB5A = tested on: WPMY1-ACTB-RAB5A
Procedure, shortened: as §1

WPMY1-CANX-COX4 = tested on: WPMY1-CANX-COX4
Procedure, shortened: as §1

WPMY1-GM130-SQSTM1 = tested on: WPMY1-GM130-SQSTM1
Procedure, shortened: as §1

WPMY1-TP53BP1-CLTA = tested on: WPMY1-TP53BP1-CLTA
Procedure, shortened: as §1

WPMY1-TUBA1B-RELA = tested on: WPMY1-TUBA1B-RELA
Procedure, shortened: as §1

Measured: phenotypically active

CO[C@H]1C=C2CCN(C)[C@H]2[C@@H]2c3cc4c(cc3[C@@H](O)O[C@@H]21)OCO4 [Unsevine]
inactive: A549-ACTB-RAB5A 0 | A549-CANX-COX4 0 | A549-GM130-SQSTM1 0 | A549-TP53BP1-CLTA 0 | A549-TUBA1B-RELA 0 | HepG2-ACTB-RAB5A 0 | HepG2-CANX-COX4 0 | HepG2-GM130-SQSTM1 0 | HepG2-TP53BP1-CLTA 0 | HepG2-TUBA1B-RELA 0 | WPMY1-ACTB-RAB5A 0 | WPMY1-CANX-COX4 0 | WPMY1-GM130-SQSTM1 0 | WPMY1-TP53BP1-CLTA 0 | WPMY1-TUBA1B-RELA 0

CO[C@H](C)[C@](O)(C(=O)OCC1=CCN2CC[C@H](O)[C@@H]12)C(C)C [Heliotrine]
inactive: A549-ACTB-RAB5A 0 | A549-CANX-COX4 0 | A549-GM130-SQSTM1 0 | A549-TP53BP1-CLTA 0 | A549-TUBA1B-RELA 0 | HepG2-ACTB-RAB5A 0 | HepG2-CANX-COX4 0 | HepG2-GM130-SQSTM1 0 | HepG2-TP53BP1-CLTA 0 | HepG2-TUBA1B-RELA 0 | WPMY1-ACTB-RAB5A 0 | WPMY1-CANX-COX4 0 | WPMY1-GM130-SQSTM1 0 | WPMY1-TP53BP1-CLTA 0 | WPMY1-TUBA1B-RELA 0

CN(C)NC(=O)CCC(=O)O [Daminozide]
inactive: A549-ACTB-RAB5A 0 | A549-CANX-COX4 0 | A549-GM130-SQSTM1 0 | A549-TP53BP1-CLTA 0 | A549-TUBA1B-RELA 0 | HepG2-ACTB-RAB5A 0 | HepG2-CANX-COX4 0 | HepG2-GM130-SQSTM1 0 | HepG2-TP53BP1-CLTA 0 | HepG2-TUBA1B-RELA 0 | WPMY1-ACTB-RAB5A 0 | WPMY1-CANX-COX4 0 | WPMY1-GM130-SQSTM1 0 | WPMY1-TP53BP1-CLTA 0 | WPMY1-TUBA1B-RELA 0

CC[C@H]1C[N@@]2CC[C@H]1C[C@H]2[C@@H](O)c1ccnc2ccc(O)cc12 [Hydrocupreine]
inactive: A549-ACTB-RAB5A 0 | A549-CANX-COX4 0 | A549-GM130-SQSTM1 0 | A549-TP53BP1-CLTA 0 | A549-TUBA1B-RELA 0 | HepG2-ACTB-RAB5A 0 | HepG2-CANX-COX4 0 | HepG2-GM130-SQSTM1 0 | HepG2-TP53BP1-CLTA 0 | HepG2-TUBA1B-RELA 0 | WPMY1-ACTB-RAB5A 0 | WPMY1-CANX-COX4 0 | WPMY1-GM130-SQSTM1 0 | WPMY1-TP53BP1-CLTA 0 | WPMY1-TUBA1B-RELA 0

CCN(C)C(=O)Oc1cccc([C@H](C)N(C)C)c1 [rivastigmine]
inactive: A549-ACTB-RAB5A 0 | A549-CANX-COX4 0 | A549-GM130-SQSTM1 0 | A549-TP53BP1-CLTA 0 | A549-TUBA1B-RELA 0 | HepG2-ACTB-RAB5A 0 | HepG2-CANX-COX4 0 | HepG2-GM130-SQSTM1 0 | HepG2-TP53BP1-CLTA 0 | HepG2-TUBA1B-RELA 0 | WPMY1-ACTB-RAB5A 0 | WPMY1-CANX-COX4 0 | WPMY1-GM130-SQSTM1 0 | WPMY1-TP53BP1-CLTA 0 | WPMY1-TUBA1B-RELA 0

CNC(=O)Oc1ccc2c(c1)[C@]1(C)CCN(C)O[C@@H]1N2C [Geneserine]
inactive: A549-ACTB-RAB5A 0 | A549-CANX-COX4 0 | A549-GM130-SQSTM1 0 | A549-TP53BP1-CLTA 0 | A549-TUBA1B-RELA 0 | HepG2-ACTB-RAB5A 0 | HepG2-CANX-COX4 0 | HepG2-GM130-SQSTM1 0 | HepG2-TP53BP1-CLTA 0 | HepG2-TUBA1B-RELA 0 | WPMY1-ACTB-RAB5A 0 | WPMY1-CANX-COX4 0 | WPMY1-GM130-SQSTM1 0 | WPMY1-TP53BP1-CLTA 0 | WPMY1-TUBA1B-RELA 0

CC1=C2[C@H]3OC(=O)[C@@H](C)[C@@H]3CC[C@@]2(C)C=CC1=O [alpha-Santonin]
inactive: A549-ACTB-RAB5A 0 | A549-CANX-COX4 0 | A549-GM130-SQSTM1 0 | A549-TP53BP1-CLTA 0 | A549-TUBA1B-RELA 0 | HepG2-ACTB-RAB5A 0 | HepG2-CANX-COX4 0 | HepG2-GM130-SQSTM1 0 | HepG2-TP53BP1-CLTA 0 | HepG2-TUBA1B-RELA 0 | WPMY1-ACTB-RAB5A 0 | WPMY1-CANX-COX4 0 | WPMY1-GM130-SQSTM1 0 | WPMY1-TP53BP1-CLTA 0 | WPMY1-TUBA1B-RELA 0

CN1[C@@H]2C[C@@H](OC(=O)[C@H](CO)c3ccccc3)C[C@H]1[C@@H]1O[C@@H]12 [Scopolamine hydrobromide]
inactive: A549-ACTB-RAB5A 0 | A549-CANX-COX4 0 | A549-GM130-SQSTM1 0 | A549-TP53BP1-CLTA 0 | A549-TUBA1B-RELA 0 | HepG2-ACTB-RAB5A 0 | HepG2-CANX-COX4 0 | HepG2-GM130-SQSTM1 0 | HepG2-TP53BP1-CLTA 0 | HepG2-TUBA1B-RELA 0 | WPMY1-ACTB-RAB5A 0 | WPMY1-CANX-COX4 0 | WPMY1-GM130-SQSTM1 0 | WPMY1-TP53BP1-CLTA 0 | WPMY1-TUBA1B-RELA 0

CCN1C[C@]2(COC)CC[C@H](O)[C@]34[C@@H]5C[C@H]6[C@H](OC)[C@@H]5[C@](O)(C[C@@H]6OC)[C@](O)([C@H]13)[C@@H](OC)[C@H]24 [Delsoline]
inactive: A549-ACTB-RAB5A 0 | A549-CANX-COX4 0 | A549-GM130-SQSTM1 0 | A549-TP53BP1-CLTA 0 | A549-TUBA1B-RELA 0 | HepG2-ACTB-RAB5A 0 | HepG2-CANX-COX4 0 | HepG2-GM130-SQSTM1 0 | HepG2-TP53BP1-CLTA 0 | HepG2-TUBA1B-RELA 0 | WPMY1-ACTB-RAB5A 0 | WPMY1-CANX-COX4 0 | WPMY1-GM130-SQSTM1 0 | WPMY1-TP53BP1-CLTA 0 | WPMY1-TUBA1B-RELA 0

O=c1ccc2ccc3occc3c2o1 [Angelicin]
inactive: A549-ACTB-RAB5A 0 | A549-CANX-COX4 0 | A549-GM130-SQSTM1 0 | A549-TP53BP1-CLTA 0 | A549-TUBA1B-RELA 0 | HepG2-ACTB-RAB5A 0 | HepG2-CANX-COX4 0 | HepG2-GM130-SQSTM1 0 | HepG2-TP53BP1-CLTA 0 | HepG2-TUBA1B-RELA 0 | WPMY1-ACTB-RAB5A 0 | WPMY1-CANX-COX4 0 | WPMY1-GM130-SQSTM1 0 | WPMY1-TP53BP1-CLTA 0 | WPMY1-TUBA1B-RELA 0

N#CC(C#N)=Cc1ccc(O)c(O)c1
inactive: A549-ACTB-RAB5A 0 | A549-CANX-COX4 0 | A549-GM130-SQSTM1 0 | A549-TP53BP1-CLTA 0 | A549-TUBA1B-RELA 0 | HepG2-ACTB-RAB5A 0 | HepG2-CANX-COX4 0 | HepG2-GM130-SQSTM1 0 | HepG2-TP53BP1-CLTA 0 | HepG2-TUBA1B-RELA 0 | WPMY1-ACTB-RAB5A 0 | WPMY1-CANX-COX4 0 | WPMY1-GM130-SQSTM1 0 | WPMY1-TP53BP1-CLTA 0 | WPMY1-TUBA1B-RELA 0
